This is a sample that favours compounds with a hit; in the whole collection about 6.8% have one here.
TSG101-PTAP inh: qHTS Assay for Iinhibitors of HIV-1 Budding by Blocking the Interaction of PTAP/TSG101. Tumor susceptibility gene 101 protein (Homo sapiens), Q99816. Fluorescence polarization, FITC-PTAP peptide / Tsg101 binding. Potency, µM (top dose mostly 115 µM), without a hit: top-dose activity change, negative = inhibition, actives largely listed as inhibitors. 340,000 tested, under 10 active. AID 493005, 2010; active = well fitted inhibition curve with a large enough effect in the main read-out, with a control signal flat, not every such curve was filed as active; inconclusive = small, poorly fitted or top-dose-only effect, or effect the other way, or a change in a side signal; inactive = no such curve, though single readings can be large or run the other way; note: % of control where 0% means no effect
Target sequence (Q99816 whole entry, looked up): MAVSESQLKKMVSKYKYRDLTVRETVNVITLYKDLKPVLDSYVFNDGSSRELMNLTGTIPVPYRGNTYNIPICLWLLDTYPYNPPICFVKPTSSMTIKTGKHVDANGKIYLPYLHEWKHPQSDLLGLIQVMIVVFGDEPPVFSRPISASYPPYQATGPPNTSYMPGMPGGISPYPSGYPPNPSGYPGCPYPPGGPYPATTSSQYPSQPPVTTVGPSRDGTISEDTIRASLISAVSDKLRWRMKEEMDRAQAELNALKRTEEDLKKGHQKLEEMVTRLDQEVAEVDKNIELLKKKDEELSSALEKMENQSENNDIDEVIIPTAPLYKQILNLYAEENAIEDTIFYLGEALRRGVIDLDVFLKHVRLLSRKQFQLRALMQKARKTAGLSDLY
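Fluorescence anisotropy tracks displacement of a FITC-tagged PTAP peptide (50 nM) from the Tsg101 binding domain (10 uM), following a 20 min room-temperature incubation at pH 7.5.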
SW480 rereplic: A quantitative high throughput screen for small molecules that induce DNA re-replication in SW480 colon adenocarcinoma cells; SW480 DNA re-replication, Hoechst DNA content imaging, 48 h; Potency, µM (highest dose often 46.1 µM), for inactives: top-dose re-replication activation, actives largely listed as activators; 340,000 tested, 1.8% active; note: % of control where 0% means no effect; nearly all actives have a fitted effect of over 55% in size
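250 cells/well; 23 nL cpd via pin tool; 48 hr, 37 C, 5% CO2; Hoechst 40 min; imager read of total nuclear intensity, ex 405/em 500-530 nm.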
PINK1 expr mod: A Quantitative High throughput Screen to Identify Chemical Modulators of PINK1 Expression; PINK1 immunofluorescence, high-content cytometry, 24 h; Potency, µM (highest dose often 76.6 µM), for the others: top-dose activation (PINK1 increase), hits mostly activators; 410,000 tested, 0.2% active; active = well fitted activation curve with a large enough effect; inconclusive = small, poorly fitted or top-dose-only effect; cell line not stated here; note: % of control where 0% means no effect; nearly all actives have a fitted effect of over 65% in size
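PINK1 protein, normally rapidly degraded, was detected by immunofluorescence after 24 hour compound treatment of a stable cell line. Titration data (5 concentrations) came from laser-scanning cytometry, with CCCP-treated wells as controls.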
KB-V1 cytotox: qHTS assay for MDR1-selective chemotherapeutics: Primary screen using the drug-selected MDR subline cells KB-V1 | AID 1347076, 2019 | KB-V1 MDR cells viability, CellTiter-Glo, 72 h | 400,000 tested, 3.4% active | Potency, µM (titrated, usually from 46.1 µM), most hits filed as cytotoxic; note: % is set by controls: 0 for no effect and ±100 for the full control effect; nearly all actives have a fitted effect of over 60% in size
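Readout: CellTiter-Glo luminescence, 10 min after addition. Cells: KB-V1 MDR subline, 72 h at 37 degrees C with compound. Analysis: corrected, normalized data fitted to concentration-effect curves.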
MCF10A rerep: A quantitative high throughput screen for small molecules that induce DNA re-replication in MCF 10a normal breast cells | MCF 10A DNA re-replication, Hoechst nuclear intensity, 48 h | Potency, µM (doses to about 46.1 µM), for inactives: at the top dose activity, positive = re-replication, usual class: activators | 350,000 tested, 2.9% active | AID 624296, 2012; note: % of control where 0% means no effect; nearly all actives have a fitted effect of over 50% in size
KB-3-1 cytotox: qHTS assay for MDR1-selective chemotherapeutics: Primary screen using the parental adenocarcinoma cell KB-3-1; 400,000 tested, 1.4% active; KB-3-1 viability, CellTiter-Glo ATP luminescence, 72 h; AID 1347075, 2019; Potency, µM (top dose mostly 46.1 µM), hits mostly cytotoxic; note: % is set by controls: 0 for no effect and ±100 for the full control effect; nearly all actives have a fitted effect of over 60% in size
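Cells are dispensed, compounds pinned in, plates held at 37 °C for 72 h, then CellTiter-Glo is added and luminescence read after 10 minutes. Cell line: parental KB-3-1 in phenol-red-free DMEM, 10% FBS.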
* hit, by the source's call; i = inactive; ? = inconclusive; · = no result shown; [ ] = remark or other dose. Unless noted, calls come from the whole dose curve; as a rule, active = well fitted curve in the direction sought with a large enough effect; inconclusive = small, poorly fitted or top-dose-only effect, or another doubt; inactive = no such curve, though single readings can be large; an effect the other way counts as inactive or inconclusive. Potency is the fitted concentration of half-maximal effect.

SMILES	TSG101-PTAP inh	SW480 rereplic	PINK1 expr mod	KB-V1 cytotox	MCF10A rerep	KB-3-1 cytotox
O=[N+]([O-])c1cc(Cl)c(O)c2ncccc12	-6%	10µM*	5%	i	?	7.3µM*
CCOC(=O)c1cc([N+](=O)[O-])c([N+](=O)[O-])cc1NC(C)=O	-2%	?	-4%	i	10µM*	?
CCCCc1ccc(NS(=O)(=O)c2cc3c4c(c2)CC(=O)N4CCC3)cc1	·	·	?	i	·	i
Cc1ccccc1N=Nc1ccc(O)c2ncccc12	-2%	?	6%	i	?	?
COC1=CC(=O)C[C@@H](C)[C@]12Oc1c(Cl)c(OC)cc(OC)c1C2=O	-2%	?	5%	?	?	i
COc1ccc(CNC(=O)c2ccc3c(c2)N=C(C)c2c(C)ccc(C)c2S3)cc1	·	·	1%	1.8µM*	·	4.6µM*
CCn1c(C)nnc1SCC(=O)Nc1cccc(Cl)c1	1%	15µM*	0%	?	2%	i
COc1ccc(Cn2nnc(C(=O)Nc3cc(OC)ccc3OC)c2N)cc1	·	·	2%	i	·	?
CCOc1ccc2c(c1)OC(c1ccc(OC)cc1)(C(F)(F)F)NC2=O (centres undefined)	-2%	5.2µM*	?	5.2µM*	2.3µM*	5.2µM*
CCc1ccccc1N(CC)C(=O)C(=O)Nc1ccc2nc3n(c(=O)c2c1)CCCCC3	·	·	1%	i	·	i
O=C(/C=C/c1cccs1)N1CCN(c2ccc(F)cc2)CC1	-3%	-2%	-1%	?	7%	i
CCSc1nnc(NC(=O)NC(C)(C(F)(F)F)C(F)(F)F)s1	1%	?	20µM*	i	?	i
Cc1cc(C)c2sc(NC(=O)c3ccc([N+](=O)[O-])o3)nc2c1	-3%	?	2%	i	21µM*	?
Cc1c(C(=O)O)oc2ccc(S(=O)(=O)N3CCCC3)cc12	-4%	-7%	0%	?	-2%	i
COc1cc2nc3n(c(=O)c2cc1OC)-c1cc2ccccc2cc1C(=O)NC3CC(C)C (centres undefined)	·	·	3%	?	·	18µM*
CCn1cc(C(=O)NCc2ccco2)c2cc(OC)c(OC)cc2c1=O	-10%	-26%	0%	i	0%	i
S=C(NNc1ccnc2cc(Cl)ccc12)Nc1ccccc1Cl	-5%	?	?	?	?	23µM*
O=S(=O)(c1ccc(Oc2ccc(Cl)cc2)nc1)N1CCOCC1	-1%	-82%	5%	i	-21%	i
Cc1ccc(CC(=O)Nc2ccccc2-c2ccccc2)cc1C	-4%	3%	21%	21µM*	9.2µM*	i
CCN1CCCC1CNC(=O)c1cnn(-c2nccc(-c3cccs3)n2)c1C1CC1 (centres undefined)	·	·	2%	·	·	·
COc1ccc(C(=O)c2ccc(OC)cc2OC)cc1	0%	?	3%	?	16µM*	15µM*
Cc1ccc(S(=O)(=O)Nc2ccc(S(=O)(=O)NC(C)(C)C)cc2)cc1	-3%	-2%	-1%	18µM*	0%	?
CCOC(=O)c1cnc2c(cnn2C)c1NCCC(O)C(F)(F)F (centres undefined)	-3%	-20%	0%[38.3 µM]	6.5µM*	8%	i
O=C(C[N+]12CN3CN(CN(C3)C1)C2)c1ccc(O)c(O)c1	·	·	1%	i	·	i
CCCNC(=O)c1ccc2c(c1)C1C3CCC(C3)C1C(c1ccccc1)N2 (centres undefined)	-4%	16%	1%	21µM*	?	?
SMILES	TSG101-PTAP inh	SW480 rereplic	PINK1 expr mod	KB-V1 cytotox	MCF10A rerep	KB-3-1 cytotox
COc1ccc(S(=O)(=O)NCc2ccncc2)cc1NC(=O)c1ccc(Cl)cc1	-7%	-344%	5%	i	1%	i
COc1cc2c(cc1OC)C(C)N(C(=O)c1c(-c3ccccc3)noc1C)CC2 (centres undefined)	1%	?	8%	21µM*	12µM*	?
CCn1c(CCNC(=O)c2ccc(OC)c(OC)c2)nc2ccccc21	-4%	1%	2%	3.7µM*	0%	i
Cc1ccnc(NC(=S)N2CCN(c3cccc([N+](=O)[O-])c3)CC2)c1	·	·	·	i	·	i
O=C(Nc1ccc(Cl)cn1)c1cccc(F)c1	-3%	10µM*	2%	3.7µM*	13µM*	6.5µM*
C=CCn1c(N)c(C(=O)Nc2cccc(C)c2)c2nc3ccccc3nc21	-1%	?	7%	21µM*	?	i
CN(CC(=O)NCc1ccc(F)cc1)S(=O)(=O)c1cccc2nsnc12	-1%	-3%	-4%	i	1%	i
COc1cccc(CN2C(=O)C3(SCC(=O)N3c3ccc(C(C)C)cc3)c3ccccc32)c1 (centres undefined)	·	·	-1%	18µM*	·	?
O=C(Nc1ccc(S(=O)(=O)N2CCOCC2)cc1)c1ccc([N+](=O)[O-])cc1Cl	-4%	?	0%	i	?	i
COc1ccc(C(=O)/C=C/c2ccc(O)cc2)c(O)c1C/C=C(\C)CCC=C(C)C	-1%	-9%	-1%	i	14%	i
Cc1ccc(C2=NN(C(=O)CCl)C(c3cccs3)C2)o1 (centres undefined)	-2%	5.8µM*	1%	?	?	?
Cc1ccccc1C(=O)Nc1sc(C)c(C)c1C(=O)c1ccccc1	-1%	6%	3%	7.3µM*	22%	i
Cc1cccc(C2NC(=O)c3ccccc3N2)c1 (centres undefined)	-1%	16µM*	?	?	15µM*	13µM*
CC1=C(C(=O)N2CCCCCC2)CC(CC(=O)NCc2cccc3ccccc23)C(=O)N1CCC1=CCCCC1 (centres undefined)	·	·	4%	18µM*	·	?
N=c1n(CCN2CCCCC2)c2ccccc2n1CC(O)c1ccc(Cl)c(Cl)c1 (centres undefined)	-4%	-2%	1%[38.3 µM]	21µM*	?	?
c1ccc(CCNc2nc(-c3ccncc3)nc3ccccc23)cc1	-5%	21µM*	2%	15µM*	?	?
Cc1[nH]c2ccccc2c1/C=C/c1c(C)[nH]c2ccccc12	·	·	4%	i	·	?
CCOC(=O)c1c(NC(=O)COc2ccccc2C#N)sc2c1CC(C)(C)NC2(C)C	·	18µM*	-2%	?	?	?

Screening data deposited in PubChem BioAssay by National Center for Advancing Translational Sciences (NCATS).
